Our source for the Potency and outcome values is PubChem BioAssay (Tox21).

The nature of test [1]: qHTS assay for small molecule agonists of the p53 signaling pathway (AID 651631; calls by dose curve; note: nearly all actives have a fitted effect of over 15% in size). An outline of the steps:
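HCT-116 cells carrying a stable p53 response element–beta-lactamase reporter were plated, rested 5 h at 37 °C, then exposed to compound in DMSO for 16 h at 37 °C; reporter activity was read as FRET substrate fluorescence after 2 h at room temperature.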
(In general: In qHTS, concentration-response curves come from the screen itself.)

Test [2] can be described thus: qHTS assay for small molecules that induce genotoxicity in human embryonic kidney cells expressing luciferase-tagged ATAD5 (AID 651632). Note: nearly all actives have a fitted effect of over 15% in size. An outline of the steps:
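Test compounds were delivered by pin tool onto HEK293T reporter cells (2,000/well) expressing ATAD5 fused to luciferase. After 16 hr at 37C, 5% CO2, Amplite was added for 30 min at room temperature and luminescence was measured.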

Test [3] is described as follows: qHTS assay for small molecule agonists of the p53 signaling pathway - cell viability (AID 651633; calls by dose curve; note: nearly all actives have a fitted effect of over 30% in size). The procedure, abridged: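 p53RE-bla cells were treated with compound for 16 hours at 37 C. Cytotoxicity was then measured as CellTiter-Glo luminescence after 30 min at room temperature.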
A short description of test [4]: qHTS assay for small molecules that induce genotoxicity in human embryonic kidney cells expressing luciferase-tagged ATAD5 - cell viability (AID 651634; calls by dose curve; note: nearly all actives have a fitted effect of over 25% in size). An outline of the steps:
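Quantitative high-throughput format. HEK293T cells expressing ATAD5 fused to luciferase were plated at 2,000 cells/well and treated 15.5 hr with compound versus DMSO. Viability was determined by fluorescent live-cell protease substrate, 30 min at 37C.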

Test [5] is described as follows: qHTS assay for small molecule disruptors of the mitochondrial membrane potential - cell viability (AID 720634; calls by dose curve;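 note: human HepG2 liver cancer cells; nearly all actives have a fitted effect of over 20% in size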). An outline of the steps:
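Same-well counter-screen: following the MMP dye addition, CellTiter-Glo was added to 1 hr compound-treated HepG2 cells and luminescence read after 30 min at room temperature.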

Test [6] in a line: qHTS assay for small molecule disruptors of the mitochondrial membrane potential (AID 720635). Note: potency is the fitted concentration of half-maximal effect. The procedure, abridged: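 HepG2 cells exposed to compound 1 hr at 37C, then Mito-MPS dye 30 min. Ratio read of aggregate (540/590 nm) versus monomer (490/535 nm) fluorescence.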
A short description of test [7]: qHTS assay to test for compound auto fluorescence at 590 nm (red) in HepG2 cells (AID 720674). The procedure, abridged:
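HepG2 cells, 2,000 per well in MEM with 10% FBS, attached overnight at 37 C, then got 23 nL compound or DMSO. After 1 hr at 37 C, 5% CO2, red fluorescence was read at 540/590 nm against Rose Bengal sodium as reference.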

A short description of test [8]: qHTS assay to test for compound auto fluorescence at 460 nm (blue) in HEK293 cells (AID 720678). The procedure, abridged:
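After cell attachment (4-5 hr, 37C), compounds were pinned onto HEK293 monolayers in 10% dialyzed FBS medium. The blue channel (405/460 nm) was read following overnight culture. Equivalency was calculated against triamterene.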

The nature of test [9]: qHTS assay to test for compound auto fluorescence at 590 nm (red) in HEK293 cells (AID 720679). An outline of the steps:
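Plates of HEK293 cells (10% dialyzed FBS) are treated with 23 nL compound or DMSO vehicle after a 4-5 hr attachment period, incubated overnight at 37C, and read for red fluorescence at 540/590nm.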

Test [10] can be described thus: qHTS assay to test for compound auto fluorescence at 535 nm (green) in HEK293 cells (AID 720680).
Test [11] in a line: qHTS assay to test for compound auto fluorescence at 460 nm (blue) in HEK293 cell free culture (AID 720681). The procedure, abridged: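 Compounds were added to cell-free DMEM with 10% FBS and fluorescence read directly. The blue channel used 405 nm excitation and 460 nm emission, with triamterene as the reference fluorophore.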
A short description of test [12]: qHTS assay to test for compound auto fluorescence at 535 nm (green) in HEK293 cell free culture (AID 720682). The procedure, abridged: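 Read-out: 485/535 nm fluorescence intensity, calibrated against fluorescein. Medium only (DMEM + 10% FBS, no cells); test compound or DMSO vehicle added by pintool before plate reading.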
The nature of test [13]: qHTS assay to test for compound auto fluorescence at 590 nm (red) in HEK293 cell free culture (AID 720683). An outline of the steps: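 Cell-free wells of DMEM with 10% FBS received compound, and intrinsic fluorescence was read at excitation/emission 540/590 nm. Values expressed as equivalence to Rose Bengal sodium.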
Test [14] is described as follows: qHTS assay to test for compound auto fluorescence at 590 nm (red) in HepG2 cell free culture (AID 720684). An outline of the steps: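 Rose Bengal sodium served as the reference for red signal. Test compounds were dispensed into serum-containing MEM (10% FBS) without cells, and plates were read at 540/590 nm.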
Test [15] in a line: qHTS assay to test for compound auto fluorescence at 460 nm (blue) in HepG2 cell free culture (AID 720685). An outline of the steps:
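Cell-free plates of MEM plus 10% FBS received 23 nL compound or DMSO vehicle; blue-channel (405/460 nm) intensity scored against triamterene as reference fluorophore.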

A short description of test [16]: qHTS assay to test for compound auto fluorescence at 535 nm (green) in HepG2 cell free culture (AID 720686).
Test [17] in a line: qHTS assay to test for compound auto fluorescence at 460 nm (blue) in HepG2 cells (AID 720687). The procedure, abridged: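 HepG2 cells in MEM with 10% FBS, attached overnight at 37 C, were exposed to compound or DMSO for 1 hr at 37 C, 5% CO2. Blue fluorescence was read at 405/460 nm, with triamterene as reference fluorophore.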
Test [18] addresses Glucocorticoid receptor (Homo sapiens) (UniProt P04150). Nature of the test: qHTS assay to identify small molecule agonists of the glucocorticoid receptor (GR) signaling pathway (AID 720691; active = well fitted activation curve with a large enough effect in the signal ratio in the repeat runs, not every such curve was filed as active; the % refers to the signal ratio). The following applies: GR-bla HeLa, beta-lactamase reporter ratio, 18 h; activation: at 62.4 µM (top of the series). An outline of the steps: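 A HeLa cervical cancer line expressing GR and a glucocorticoid response element-driven beta-lactamase gene is treated with compounds for 18 h; LiveBLAzer B/G FRET substrate is then applied and fluorescence read.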

Test [19] has the same target. Briefly: qHTS assay to identify small molecule antagonists of the glucocorticoid receptor (GR) signaling pathway (AID 720692; active = well fitted inhibition curve with a large enough effect in the signal ratio in the repeat runs, not every such curve was filed as active; the % refers to the signal ratio). The procedure, abridged: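 GRE-bla HeLa line, dex-stimulated (5 nM final). Compound exposure 18 h, 37 C. Beta-lactamase FRET read after 2 h RT substrate.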
Test [20] is described as follows: qHTS assay to test for compound auto fluorescence at 535 nm (green) in HepG2 cells (AID 720675).

Molecules are shown by their SMILES. Inconclusive results are not listed. Calls of active or inactive are those of the source. Unless noted, calls come from the whole dose curve; as a rule, active = well fitted curve in the direction sought with a large enough effect in the repeat runs; inconclusive = weak or mixed curves; inactive = no such curve, though single readings can be large; an effect the other way counts as inactive or inconclusive.

Chain of Glucocorticoid receptor (Homo sapiens) (P04150 whole entry, looked up): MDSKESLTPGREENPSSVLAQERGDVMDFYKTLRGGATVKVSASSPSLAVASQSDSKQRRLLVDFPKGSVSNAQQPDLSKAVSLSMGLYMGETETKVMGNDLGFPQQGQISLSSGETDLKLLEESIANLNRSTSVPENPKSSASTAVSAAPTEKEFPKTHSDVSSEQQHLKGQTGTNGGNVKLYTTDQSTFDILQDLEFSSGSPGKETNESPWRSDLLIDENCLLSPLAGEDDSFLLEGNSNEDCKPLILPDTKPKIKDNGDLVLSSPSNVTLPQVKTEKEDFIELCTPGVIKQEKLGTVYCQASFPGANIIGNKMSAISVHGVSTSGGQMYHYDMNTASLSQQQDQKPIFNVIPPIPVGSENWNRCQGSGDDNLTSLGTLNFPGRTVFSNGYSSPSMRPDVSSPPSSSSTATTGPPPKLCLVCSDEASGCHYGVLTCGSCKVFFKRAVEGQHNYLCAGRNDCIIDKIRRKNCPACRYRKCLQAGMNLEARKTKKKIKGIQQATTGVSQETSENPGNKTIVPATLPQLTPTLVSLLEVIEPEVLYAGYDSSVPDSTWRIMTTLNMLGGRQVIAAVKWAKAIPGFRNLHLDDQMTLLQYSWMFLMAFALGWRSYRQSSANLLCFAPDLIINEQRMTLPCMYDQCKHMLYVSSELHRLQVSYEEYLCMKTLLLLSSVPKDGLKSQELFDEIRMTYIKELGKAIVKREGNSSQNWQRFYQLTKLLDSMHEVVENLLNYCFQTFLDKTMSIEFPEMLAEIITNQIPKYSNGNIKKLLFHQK

Turning to `CCC(O)c1ccccc1` (stereo not given), the Potency entry in test [1], in test [2], in test [3], in test [4], in [5] and in test [6] was “inactive” in each case. The Potency result in test [8], in test [11], in test [15], in test [16], in [17] and in test [18] was “inactive” in each case. For the same compound, the Potency result in test [19] is “inactive”. Moreover, the compound was classed as inactive in [7], in [9], in [10], in test [12], in test [13] and in test [14].
Take `C[C@H](Cc1ccc(O)c(O)c1)[C@@H](C)Cc1ccc(O)c(O)c1`: the Potency entry in test [1], in test [2], in [3], in test [4], in test [5] and in test [20] was “inactive” throughout. For the same compound, the Potency entry in [8], in [11], in test [15], in [16], in [17] and in test [18] was “inactive” in each case. Further, the Potency in [6] is 13.3 µM (active). The call in test [7], in test [9], in test [10] and in test [13] was inactive.
Consider `CC(C)(Oc1ccc(C2CCCc3ccccc32)cc1)C(=O)O` (stereo not given), for which the Potency entry in [1], in test [2], in test [3], in test [4], in [5] and in test [6] was “inactive” in each case. For the same compound, the Potency entry in [8], in [11], in [15], in test [16], in test [17] and in [18] was “inactive” in each case. Besides, the Potency result in [19] is “inactive”. For the same compound, the compound was classed as inactive in test [7], in test [9], in [10], in [12], in test [13] and in test [14].
With `CC12CCC(C1)C(C)(C)C2=O` (stereo not given), the Potency entry in [1], in test [2], in test [3], in test [4], in [5] and in test [6] was “inactive” in each case. Moreover, the Potency entry in test [20], in test [8], in [11], in test [15] and in test [17] was “inactive” each time. In addition, the compound was classed as inactive in test [7], in [9], in test [10], in test [13] and in test [14].
`FC(F)(F)C(F)(F)C(F)(F)C(F)(F)C(F)(F)F`: the Potency entry in [1], in test [2], in test [3], in test [4], in test [5] and in [6] was “inactive” throughout. Also, the Potency result in test [8], in test [11], in test [15], in [16] and in [17] was “inactive” throughout. In addition, the compound was classed as inactive in test [7], in test [9], in test [10], in test [12], in test [13] and in test [14].
For the compound `C[Se]CC[C@H](N)C(=O)O`, the Potency entry in [1], in [2], in [3], in test [4], in [5] and in test [6] was “inactive” each time. Moreover, the Potency entry in test [20], in test [8], in [11], in [15], in test [16] and in [17] was “inactive” in each case. Also, the Potency entry in test [18] and in [19] was “inactive” each time. For the same compound, the call in test [7], in test [9], in test [10], in test [13] and in [14] was inactive.
In the case of `CNCC(=O)N[C@@H](CCCN=C(N)N)C(=O)N[C@H](C(=O)N[C@@H](Cc1ccc(O)cc1)C(=O)N[C@H](C(=O)N[C@@H](Cc1cnc[nH]1)C(=O)N1CCC[C@H]1C(=O)N[C@@H](C)C(=O)O)C(C)C)C(C)C`, the Potency result in test [1], in test [2], in test [3], in [4], in test [5] and in [6] was “inactive” throughout. For the same compound, the Potency result in test [20], in test [8], in test [11], in test [15], in [17] and in test [18] was “inactive” in each case. For the same compound, the Potency result in test [19] was “inactive”. The outcome in [7], in test [9], in [10], in test [13] and in [14] was inactive.
